Publication PMC7862700, “An all-to-all approach to the identification of sequence-specific readers for epigenetic DNA modifications on cytosine”

What was measured:
Assay in all cases: DAPPL (digital affinity profiling via proximity ligation, sequencing); 10 mM Tris-HCl pH 7.5, 50 mM NaCl, 1 mM DTT, 4% glycerol, room temperature, 30 min; GST-TFs on glutathione beads, 16-mer random dsDNA library, 0.1% formaldehyde crosslink after washing; high values mean tight binding
Details in all cases: protein: recombinant; tags: N-terminal GST; dsDNA, one strand shown
FLI1 = target: T1, FLI1 (Homo sapiens, UniProt Q01543 1-452)
T1 sequence: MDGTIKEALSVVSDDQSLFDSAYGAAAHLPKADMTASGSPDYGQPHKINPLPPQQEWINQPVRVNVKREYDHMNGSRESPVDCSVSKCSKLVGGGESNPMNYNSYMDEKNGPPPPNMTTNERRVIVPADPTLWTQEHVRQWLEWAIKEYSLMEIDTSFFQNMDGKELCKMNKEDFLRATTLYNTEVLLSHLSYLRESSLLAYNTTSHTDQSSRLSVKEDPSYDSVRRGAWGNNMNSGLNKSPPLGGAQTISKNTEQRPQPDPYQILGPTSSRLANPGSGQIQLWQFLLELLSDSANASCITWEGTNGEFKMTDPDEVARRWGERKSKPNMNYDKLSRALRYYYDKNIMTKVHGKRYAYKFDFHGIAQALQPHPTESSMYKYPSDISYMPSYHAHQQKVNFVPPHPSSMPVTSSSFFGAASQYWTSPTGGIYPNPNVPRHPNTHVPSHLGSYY
Procedure, shortened: (§1)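 In yeast, human transcription factors were expressed with a GST fusion, then pulled down on glutathione beads and given DNA barcodes. Pooled with a tag-only sample, they were exposed to 200 nmole of a 16-mer random double-stranded DNA library (Tris/NaCl/DTT/glycerol buffer, room temperature, 30 min), washed, crosslinked with 0.1% formaldehyde, proximity-ligated using BsaI/T4 ligase for 1 h at 37 °C, PCR-amplified and read on an Illumina NextSeq500. Each hexamer's frequency of reads for a factor, divided by the matching frequency for the tag-only sample, gives the binding signal.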

ELK1 = target: T2, ELK1 (Homo sapiens, UniProt P19419 1-428)
T2 sequence: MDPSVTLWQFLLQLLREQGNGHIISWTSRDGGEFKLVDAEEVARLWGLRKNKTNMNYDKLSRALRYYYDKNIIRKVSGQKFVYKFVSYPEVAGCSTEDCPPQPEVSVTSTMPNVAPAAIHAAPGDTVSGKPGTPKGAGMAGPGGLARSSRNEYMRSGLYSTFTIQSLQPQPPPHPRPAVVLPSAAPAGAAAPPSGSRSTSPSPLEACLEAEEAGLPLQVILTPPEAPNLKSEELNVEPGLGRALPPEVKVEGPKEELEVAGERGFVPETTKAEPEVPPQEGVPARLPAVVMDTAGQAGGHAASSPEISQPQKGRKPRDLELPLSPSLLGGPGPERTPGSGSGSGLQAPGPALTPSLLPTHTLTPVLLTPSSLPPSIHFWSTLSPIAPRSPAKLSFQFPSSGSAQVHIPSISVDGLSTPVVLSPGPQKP
Procedure, shortened: as §1

ELF1 = ELF1 (Homo sapiens, UniProt P32519 1-619)
Procedure, shortened: as §1

SPI1 = SPI1 (Homo sapiens, UniProt P17947 1-270)
Procedure, shortened: as §1

ELK3 = target: T3, ELK3 (Homo sapiens, UniProt P41970 1-407)
T3 sequence: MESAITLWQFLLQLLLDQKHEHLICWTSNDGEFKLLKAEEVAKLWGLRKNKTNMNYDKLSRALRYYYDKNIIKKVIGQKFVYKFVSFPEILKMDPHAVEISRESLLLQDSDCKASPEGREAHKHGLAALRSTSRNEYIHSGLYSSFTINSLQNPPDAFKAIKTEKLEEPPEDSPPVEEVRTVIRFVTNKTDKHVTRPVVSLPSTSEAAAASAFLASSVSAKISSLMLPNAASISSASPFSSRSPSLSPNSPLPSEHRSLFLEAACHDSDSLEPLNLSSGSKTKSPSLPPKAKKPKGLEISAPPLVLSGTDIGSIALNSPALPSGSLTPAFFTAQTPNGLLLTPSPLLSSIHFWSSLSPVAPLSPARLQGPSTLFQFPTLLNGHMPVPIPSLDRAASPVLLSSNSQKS
Procedure, shortened: as §1

ELK4 = target: T4, ELK4 (Homo sapiens, UniProt P28324-2 1-405)
T4 sequence: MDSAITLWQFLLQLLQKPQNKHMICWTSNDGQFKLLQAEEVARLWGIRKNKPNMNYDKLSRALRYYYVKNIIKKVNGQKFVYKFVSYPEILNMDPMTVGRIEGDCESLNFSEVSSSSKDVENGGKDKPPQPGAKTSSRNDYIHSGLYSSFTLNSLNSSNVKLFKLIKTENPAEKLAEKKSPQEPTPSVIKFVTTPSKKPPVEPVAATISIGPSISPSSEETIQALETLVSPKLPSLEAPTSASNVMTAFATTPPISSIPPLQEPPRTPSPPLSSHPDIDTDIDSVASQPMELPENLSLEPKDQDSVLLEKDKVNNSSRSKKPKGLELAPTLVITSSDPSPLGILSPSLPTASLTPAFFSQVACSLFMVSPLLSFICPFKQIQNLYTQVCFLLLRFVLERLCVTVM
Procedure, shortened: as §1

ETV2 = target: T5, ETV2 (Homo sapiens, UniProt O00321 1-342)
T5 sequence: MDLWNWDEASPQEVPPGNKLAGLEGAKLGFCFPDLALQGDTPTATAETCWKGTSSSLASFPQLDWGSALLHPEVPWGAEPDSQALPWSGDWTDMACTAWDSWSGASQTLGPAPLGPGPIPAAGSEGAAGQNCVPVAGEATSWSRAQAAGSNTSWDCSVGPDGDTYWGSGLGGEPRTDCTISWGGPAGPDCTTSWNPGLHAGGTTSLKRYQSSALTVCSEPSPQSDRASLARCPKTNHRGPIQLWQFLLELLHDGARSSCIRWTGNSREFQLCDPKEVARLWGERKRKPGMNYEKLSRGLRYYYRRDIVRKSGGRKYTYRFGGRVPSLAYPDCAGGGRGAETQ
Procedure, shortened: as §1

ETV3L = target: T6, ETV3L (Homo sapiens, UniProt Q6ZN32 1-361)
T6 sequence: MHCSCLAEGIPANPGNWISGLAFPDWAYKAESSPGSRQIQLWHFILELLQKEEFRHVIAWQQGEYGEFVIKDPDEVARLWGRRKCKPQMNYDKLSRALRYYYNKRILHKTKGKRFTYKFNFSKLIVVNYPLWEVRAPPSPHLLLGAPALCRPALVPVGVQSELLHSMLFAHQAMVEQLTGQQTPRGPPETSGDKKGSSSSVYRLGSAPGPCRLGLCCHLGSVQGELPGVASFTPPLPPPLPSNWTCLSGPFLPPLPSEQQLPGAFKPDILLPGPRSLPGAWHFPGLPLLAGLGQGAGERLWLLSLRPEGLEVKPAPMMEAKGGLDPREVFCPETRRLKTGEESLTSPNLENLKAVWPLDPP
Procedure, shortened: as §1

ETS2 = target: T7, ETS2 (Homo sapiens, UniProt P15036 1-469)
T7 sequence: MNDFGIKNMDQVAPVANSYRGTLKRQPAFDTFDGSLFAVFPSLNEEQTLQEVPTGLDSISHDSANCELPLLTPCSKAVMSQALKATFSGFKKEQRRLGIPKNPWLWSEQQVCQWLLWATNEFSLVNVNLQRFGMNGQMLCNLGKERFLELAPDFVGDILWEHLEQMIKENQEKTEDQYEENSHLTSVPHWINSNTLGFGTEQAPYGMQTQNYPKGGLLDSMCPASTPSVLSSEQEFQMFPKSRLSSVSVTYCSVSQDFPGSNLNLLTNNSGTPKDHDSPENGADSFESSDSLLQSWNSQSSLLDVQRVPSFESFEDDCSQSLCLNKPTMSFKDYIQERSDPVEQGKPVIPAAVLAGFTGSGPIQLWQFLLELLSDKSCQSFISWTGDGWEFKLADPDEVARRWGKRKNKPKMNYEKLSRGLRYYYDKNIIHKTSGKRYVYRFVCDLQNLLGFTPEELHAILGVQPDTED
Procedure, shortened: as §1

ETV7 = target: T8, ETV7 (Homo sapiens, UniProt Q9Y603 1-341)
T8 sequence: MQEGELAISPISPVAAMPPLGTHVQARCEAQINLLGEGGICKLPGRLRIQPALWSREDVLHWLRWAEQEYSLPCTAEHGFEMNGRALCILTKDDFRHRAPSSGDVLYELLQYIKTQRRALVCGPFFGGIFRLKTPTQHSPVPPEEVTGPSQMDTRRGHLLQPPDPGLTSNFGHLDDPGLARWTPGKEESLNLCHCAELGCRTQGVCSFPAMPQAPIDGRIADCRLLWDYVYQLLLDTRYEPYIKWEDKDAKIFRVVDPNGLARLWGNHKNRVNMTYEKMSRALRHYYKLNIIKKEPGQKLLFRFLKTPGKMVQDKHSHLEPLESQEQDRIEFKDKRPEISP
Procedure, shortened: as §1

ELF5 = target: T9, ELF5 (Homo sapiens, UniProt Q9UKW6-2 1-255)
T9 sequence: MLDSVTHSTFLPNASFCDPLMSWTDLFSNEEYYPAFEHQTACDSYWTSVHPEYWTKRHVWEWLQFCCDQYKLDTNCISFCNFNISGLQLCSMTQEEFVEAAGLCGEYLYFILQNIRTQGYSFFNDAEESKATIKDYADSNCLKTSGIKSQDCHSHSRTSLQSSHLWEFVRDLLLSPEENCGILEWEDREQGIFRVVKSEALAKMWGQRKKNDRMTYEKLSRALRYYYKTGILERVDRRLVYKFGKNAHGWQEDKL
Procedure, shortened: as §1

ETV3 = target: T10, ETV3 (Homo sapiens, UniProt P41162-2 1-143)
T10 sequence: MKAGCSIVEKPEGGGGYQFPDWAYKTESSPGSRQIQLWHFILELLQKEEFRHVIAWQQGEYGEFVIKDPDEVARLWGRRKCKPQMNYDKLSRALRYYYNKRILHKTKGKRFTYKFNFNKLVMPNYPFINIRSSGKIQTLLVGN
Procedure, shortened: as §1

ETV6 = ETV6 (Homo sapiens, UniProt P41212 1-452)
Procedure, shortened: as §1

ETV6, sequence (P41212 whole entry): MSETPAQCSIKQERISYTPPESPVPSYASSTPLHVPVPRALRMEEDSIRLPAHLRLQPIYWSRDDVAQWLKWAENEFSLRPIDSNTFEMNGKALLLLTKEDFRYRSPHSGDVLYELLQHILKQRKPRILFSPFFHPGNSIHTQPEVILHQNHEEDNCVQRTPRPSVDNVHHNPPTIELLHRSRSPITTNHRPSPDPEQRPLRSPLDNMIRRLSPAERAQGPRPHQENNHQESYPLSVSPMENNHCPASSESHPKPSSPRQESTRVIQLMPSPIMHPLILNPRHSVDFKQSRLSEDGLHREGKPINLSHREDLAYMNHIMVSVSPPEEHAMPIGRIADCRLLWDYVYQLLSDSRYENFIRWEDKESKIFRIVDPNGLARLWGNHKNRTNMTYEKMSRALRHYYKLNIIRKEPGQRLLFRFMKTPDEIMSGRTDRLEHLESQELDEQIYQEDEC
ELF1, sequence (P32519 whole entry): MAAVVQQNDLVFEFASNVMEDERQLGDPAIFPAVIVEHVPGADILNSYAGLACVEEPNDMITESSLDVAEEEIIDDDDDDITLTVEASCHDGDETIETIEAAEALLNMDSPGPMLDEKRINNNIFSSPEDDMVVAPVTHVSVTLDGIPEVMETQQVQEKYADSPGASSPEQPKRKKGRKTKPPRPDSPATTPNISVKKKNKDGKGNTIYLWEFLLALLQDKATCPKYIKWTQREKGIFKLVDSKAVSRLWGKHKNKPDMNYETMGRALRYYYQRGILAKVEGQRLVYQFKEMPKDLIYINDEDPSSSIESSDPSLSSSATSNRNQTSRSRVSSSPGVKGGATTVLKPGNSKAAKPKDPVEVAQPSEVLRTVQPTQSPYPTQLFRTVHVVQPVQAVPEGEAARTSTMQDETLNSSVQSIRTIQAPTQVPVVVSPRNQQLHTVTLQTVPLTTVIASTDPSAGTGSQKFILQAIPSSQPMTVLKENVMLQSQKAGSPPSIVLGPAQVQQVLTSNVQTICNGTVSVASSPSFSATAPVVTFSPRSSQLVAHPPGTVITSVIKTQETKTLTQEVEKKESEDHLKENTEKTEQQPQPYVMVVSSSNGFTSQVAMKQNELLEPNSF

## GACACT
FLI1
  binding signal: 1.01 fold enrichment (6-mer frequency, TF over GST control)
ELK1
  binding signal: 1.02 fold enrichment (6-mer frequency, TF over GST control)
ELF1
  binding signal: 1.03 fold enrichment (6-mer frequency, TF over GST control)
SPI1
  binding signal: 1.02 fold enrichment (6-mer frequency, TF over GST control)
ELK3
  binding signal: 1.06 fold enrichment (6-mer frequency, TF over GST control)
ELK4
  binding signal: 1.05 fold enrichment (6-mer frequency, TF over GST control)
ETV2
  binding signal: 1.1 fold enrichment (6-mer frequency, TF over GST control)
ETV3L
  binding signal: 1.08 fold enrichment (6-mer frequency, TF over GST control)
ETS2
  binding signal: 1.05 fold enrichment (6-mer frequency, TF over GST control)
ETV7
  binding signal: 1.04 fold enrichment (6-mer frequency, TF over GST control)
ELF5
  binding signal: 1.05 fold enrichment (6-mer frequency, TF over GST control)
ETV3
  binding signal: 1.03 fold enrichment (6-mer frequency, TF over GST control)
ETV6
  binding signal: 1.13 fold enrichment (6-mer frequency, TF over GST control)
